“And” between values parts separate entries of the source, which are not always exact repeats. Identical values can stand only once. Where a structure was tested more than once in an assay, its records may differ in their call. The source made the active and inactive calls. Unless noted, calls follow the shape of the dose curve; as a rule, active = well fitted curve in the direction sought with a large enough effect in the repeat runs; inconclusive = weak or mixed curves; inactive = no such curve, though single readings can be large; an effect the other way counts as inactive or inconclusive.

Assay [1] is described as follows: qHTS assay to identify small molecule antagonists of the thyroid receptor (TR) signaling pathway - cell viability counter screen (AID 743064). Also: nearly all actives have a fitted effect of over 50% in size. Also: potency is read from the fitted curve at half-maximal effect. The gist of the method: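 Same-well viability check: GH3.TRE-Luc cells stimulated with 1 nM T3 alongside test compound for 23.5 h, followed by CellTiter-Fluor fluorescence.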
A general note: In qHTS, concentration-response curves come from the screen itself.

In assay [2] the test system is thyroid hormone receptor (rat, GH3 cells). As to the kind of experiment: qHTS assay to identify small molecule agonists of the thyroid receptor (TR) signaling pathway (AID 743066; calls by dose curve; also: potency is read from the fitted curve at half-maximal effect).
Assay [3] deals with Estrogen receptor (Homo sapiens) (UniProt P03372). Briefly: qHTS assay to identify small molecule antagonists of the estrogen receptor alpha (ER-alpha) signaling pathway (AID 743069; active = well fitted curve in the direction sought with a large enough effect in the signal ratio in the repeat runs, not every such curve was filed as active; inconclusive = weak or mixed curves, or effect the other way; inactive = no such curve, though single readings can be large or run the other way; the % refers to the signal ratio; also: potency is read from the fitted curve at half-maximal effect). The gist of the method:
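Fluorescence intensity from a beta-lactamase FRET substrate served as the read-out. Cells: HEK293 with stably integrated ER-alpha-UAS-bla reporter. Agonist 17beta-estradiol was co-added with compounds; incubation 18 hr at 37C, substrate 2 hr at room temperature.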

Assay [4] is described as follows: qHTS assay to identify small molecule antagonists of the estrogen receptor alpha (ER-alpha) signaling pathway - cell viability counter screen (AID 743074; calls by dose curve; also: nearly all actives have a fitted effect of over 45% in size; also: potency is read from the fitted curve at half-maximal effect).
Assay [5] addresses Estrogen receptor (Homo sapiens) (UniProt P03372). As to the kind of experiment: qHTS assay to identify small molecule agonists of the estrogen receptor alpha (ER-alpha) signaling pathway (AID 743075; calls by dose curve; also: potency is read from the fitted curve at half-maximal effect).
The target is the same in assay [6]. As to the kind of experiment: qHTS assay to identify small molecule agonists of the estrogen receptor alpha (ER-alpha) signaling pathway using the BG1 cell line (AID 743079). Also: nearly all actives have a fitted effect of over 20% in size. Also: potency is read from the fitted curve at half-maximal effect. As to conditions: BG1Luc4E2 cells, ERE-luciferase agonist, 22 h; activation: at 70.3 µM (top of the series).
Assay [7] can be described thus: qHTS assay to identify small molecule antagonists of the estrogen receptor alpha (ER-alpha) signaling pathway using the BG1 cell line (AID 743080; calls by dose curve;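 also: BG1 cells stimulated with 17beta-estradiol alongside compound; nearly all actives have a fitted effect of over 25% in size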; also: potency is read from the fitted curve at half-maximal effect). The gist of the method: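 Endogenous full-length ER-alpha in BG1-Luc-4E2 cells drives a stably integrated 4×ERE luciferase gene; compounds were tested against 17beta-estradiol over 21.5 h, with luminescence and multiplexed viability fluorescence recorded.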

Assay [8] can be described thus: qHTS assay to identify small molecule antagonists of the estrogen receptor alpha (ER-alpha) signaling pathway using the BG1 cell line - cell viability counter screen (AID 743081).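 Also: compound given together with 17beta-estradiol as the ER stimulus; nearly all actives have a fitted effect of over 45% in size.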 Also: potency is read from the fitted curve at half-maximal effect.
Assay [9] has as its target Aromatase (Homo sapiens) (UniProt P11511). Briefly: qHTS assay to identify aromatase inhibitors (AID 743083). Also: nearly all actives have a fitted effect of over 55% in size.
Assay [10] in a line: qHTS assay to identify small molecule antagonists of the thyroid receptor (TR) signaling pathway (AID 743065). Also: nearly all actives have a fitted effect of over 55% in size. Also: potency is read from the fitted curve at half-maximal effect. The gist of the method:
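Antagonism measured as loss of luciferase signal in GH3 cells stably carrying a TRE-luciferase reporter, co-treated with compound and T3 (1 nM final) for 23.5 h at 37 C. Viability was read in the same well by CellTiter-Fluor.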

Chain of Aromatase (Homo sapiens) (P11511 whole entry, looked up): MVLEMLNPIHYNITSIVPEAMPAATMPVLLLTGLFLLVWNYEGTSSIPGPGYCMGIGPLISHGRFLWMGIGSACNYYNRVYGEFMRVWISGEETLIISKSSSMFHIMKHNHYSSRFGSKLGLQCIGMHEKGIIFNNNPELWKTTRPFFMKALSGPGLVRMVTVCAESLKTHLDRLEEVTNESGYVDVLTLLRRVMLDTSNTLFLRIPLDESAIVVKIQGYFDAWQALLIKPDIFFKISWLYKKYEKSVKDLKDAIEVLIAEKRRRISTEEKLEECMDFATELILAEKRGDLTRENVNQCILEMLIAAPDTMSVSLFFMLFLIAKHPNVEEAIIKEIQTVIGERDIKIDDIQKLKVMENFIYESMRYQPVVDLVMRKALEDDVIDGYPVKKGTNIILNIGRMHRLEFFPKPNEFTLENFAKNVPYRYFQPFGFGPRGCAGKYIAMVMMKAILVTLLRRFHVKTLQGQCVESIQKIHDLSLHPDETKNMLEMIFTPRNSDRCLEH
Chain of Estrogen receptor (Homo sapiens) (P03372 whole entry, looked up): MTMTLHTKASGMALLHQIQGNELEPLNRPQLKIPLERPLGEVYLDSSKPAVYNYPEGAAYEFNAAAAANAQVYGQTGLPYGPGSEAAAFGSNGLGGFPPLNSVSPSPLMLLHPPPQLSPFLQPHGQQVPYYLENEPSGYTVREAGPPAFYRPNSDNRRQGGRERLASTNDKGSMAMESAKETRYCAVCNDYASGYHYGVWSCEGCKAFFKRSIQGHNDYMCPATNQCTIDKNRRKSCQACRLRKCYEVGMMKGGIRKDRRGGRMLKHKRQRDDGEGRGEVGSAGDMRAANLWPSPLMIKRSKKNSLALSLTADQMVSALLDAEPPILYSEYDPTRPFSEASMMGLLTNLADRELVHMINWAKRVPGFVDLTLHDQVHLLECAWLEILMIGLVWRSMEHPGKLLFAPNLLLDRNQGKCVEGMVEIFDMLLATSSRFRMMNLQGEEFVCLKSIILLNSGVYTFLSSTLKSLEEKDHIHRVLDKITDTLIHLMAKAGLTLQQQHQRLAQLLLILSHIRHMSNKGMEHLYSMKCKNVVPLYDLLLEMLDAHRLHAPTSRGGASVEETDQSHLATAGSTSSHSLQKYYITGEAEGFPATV

On to `CN1[C@@H]2CCC[C@H]1CC(NC(=O)c1nn(C)c3ccccc13)C2` (stereo partly specified), for which the Potency entry in [1], in assay [2], in assay [3], in assay [4], in [5] and in assay [6] was “inactive” each time. Moreover, the Potency entry in [7], in assay [8] and in assay [9] was “inactive” each time.
For `N[C@H](CCC(=O)O)C(=O)O`, the Potency result in assay [1], in [2], in [4], in [5], in [6] and in assay [7] was “inactive” each time. Besides, the Potency entry in [8] and in [9] was “inactive” throughout.
As to `CCC(=O)NCCC1CCc2ccc3c(c21)CCO3` (stereo unspecified), the Potency result in [1], in assay [2], in assay [4], in assay [5], in assay [8] and in [9] was “inactive” throughout. Also, in assay [6], the Potency is 4.22 µM (active).
Regarding `C/C=C(/CC[C@@H](C)[C@H]1CC[C@H]2C3=CC[C@H]4[C@H](C)[C@@H](O)CC[C@]4(C)[C@H]3CC[C@]12C)C(C)C`, the Potency entry in assay [1], in assay [2], in [4], in assay [8] and in [9] was “inactive” in each case.
On to `CC(C)=CCC/C(C)=C/C=C/C(C)=C/C=C/C(C)=C/C=C/C=C(C)/C=C/C=C(C)/C=C/C=C(\C)CCC=C(C)C`, for which the Potency result in [1], in [2], in assay [3], in [4], in assay [7] and in assay [8] was “inactive” each time. Further, the Potency entry in assay [9] was “inactive”. The Potency in assay [5] was 7.56 µM [inconclusive] (active); in [6] it was 6.68 µM (active).
`COc1cc2c(cc1OC)[C@@H](c1ccccc1)CN(C)CC2`: the Potency entry in assay [1], in assay [2], in [4], in assay [5], in assay [6] and in assay [8] was “inactive” in each case.
For `CCOC(=O)Oc1c(OC)cc(C(=O)O[C@@H]2C[C@@H]3CN4CCc5c([nH]c6cc(OC)ccc56)[C@H]4C[C@@H]3[C@H](C(=O)OC)[C@H]2OC)cc1OC`, the Potency result in assay [1], in assay [2], in [4] and in [8] was “inactive” each time.
For the molecule `COc1cc(NCCCC(C)N)c2ncccc2c1` (stereo unspecified), the results for the Potency in [1] and in [8] were 15 µM (active) and 18.8 µM (active), respectively. Also, the Potency result in assay [2], in [4] and in [5] was “inactive” each time.
Take `COc1cc(C)c(/C=C/C(C)=C/C=C/C(C)=C/C(=O)O)c(C)c1C`: the Potency entry in assay [1], in [4] and in assay [8] was “inactive” in each case. Further, the Potency was 5.96 µM (active) in assay [2], 4.25 µM [inconclusive] (active) in assay [5] and 0.473 µM (active) in [7].
Turning to `C[C@@H]1C[C@H]2C3C[C@H](F)C4=CC(=O)C=CC4(C)[C@@]3(F)[C@@H](O)CC2(C)[C@@]1(O)C(=O)COC(=O)C(C)(C)C` (stereo partly specified), the Potency result in assay [1], in assay [2], in assay [4], in assay [5], in assay [6] and in assay [8] was “inactive” each time. The Potency entry in [9] was “inactive”.
Turning to `CC(C)CCCC(C)NC(C)C` (stereo unspecified), the Potency entry in [10], in assay [2], in [3], in assay [4], in assay [5] and in [6] was “inactive” throughout. Besides, the Potency result in assay [7], in assay [8] and in assay [9] was “inactive” each time.
Consider `CCCCOC(=O)C(=O)Nc1cccc(-c2nn[nH]n2)c1`, for which the Potency entry in assay [1], in [4], in [5], in assay [6], in [7] and in [9] was “inactive” throughout.
Consider `CCCCC[C@H](O)/C=C/[C@H]1[C@H](O)CC(=O)[C@@H]1CCCCCCC(=O)O`, for which the Potency entry in [1], in assay [4], in assay [5], in [6], in assay [8] and in assay [9] was “inactive” in each case.
As to `CC(=O)N[C@@H](C=O)[C@@H](O)[C@H](O)[C@H](O)CO`, the Potency result in assay [10], in assay [2], in assay [3], in assay [4], in assay [5] and in assay [6] was “inactive” in each case. Also, the Potency entry in assay [7], in assay [8] and in assay [9] was “inactive” throughout.
In the case of `CCCCCc1ccc(C)cc1O`, the Potency in assay [10] is 26.6 µM (active). Also, the Potency result in assay [2], in assay [3], in assay [4], in assay [5], in assay [6] and in assay [7] was “inactive” throughout. For the same molecule, the Potency result in assay [8] was “inactive”.
As to `CCSc1ccc2c(c1)N(CCCN1CCN(C)CC1)c1ccccc1S2`, the Potency result in [1], in assay [4], in [8] and in assay [9] was “inactive” throughout.
Take `C#C[C@]1(O)CC[C@H]2[C@@H]3CCC4=CC(=O)CC[C@@H]4[C@H]3C(=C)C[C@@]21CC`: the Potency entry in [1], in assay [4] and in assay [9] was “inactive” in each case. Further, the values for the Potency in [5] and in [6] were 2.39 µM [inconclusive] (active) and 1.88 µM (active), respectively.
Consider `COC1=C(C(=O)O)N2C(=O)[C@@H](NC(=O)[C@H](N)C3=CCC=CC3)[C@H]2SC1`, for which the Potency result in assay [1], in assay [3], in [5], in assay [6], in [7] and in [8] was “inactive” each time. Moreover, the Potency result in [9] was “inactive”.
For the molecule `CC1(C)S[C@@H]2[C@H](NC(=O)Cc3ccccc3)C(=O)N2[C@H]1C(=O)O`, the Potency entry in assay [1], in assay [4], in assay [5], in [6], in assay [7] and in assay [8] was “inactive” throughout. Besides, the Potency entry in assay [9] was “inactive”.
As for `CC[C@H]1NC(=O)[C@@H](NC(=O)c2ncccc2O)[C@@H](C)OC(=O)[C@H](c2ccccc2)NC(=O)[C@@H]2CC(=O)CCN2C(=O)[C@H](Cc2ccccc2)N(C)C(=O)[C@@H]2CCCN2C1=O`, the Potency entry in assay [10], in [2], in [3], in assay [4], in assay [5] and in assay [6] was “inactive” each time. Also, the Potency result in [7], in [8] and in [9] was “inactive” throughout.
Turning to `CCC(C)[C@H]1O[C@]2(C=C[C@@H]1C)C[C@@H]1C[C@@H](C/C=C(\C)[C@@H](O[C@H]3C[C@H](OC)[C@@H](O[C@H]4C[C@H](OC)[C@H](NC(C)=O)[C@H](C)O4)[C@H](C)O3)[C@@H](C)/C=C/C=C3\CO[C@@H]4[C@H](O)C(C)=C[C@@H](C(=O)O1)[C@]34O)O2` (stereo partly specified), the Potency was 2.66 µM (active) and 7.5 µM (active) in assay [1]; 1.69 µM [inconclusive] (active) in assay [3]; 8.49 µM (active) and 26.8 µM (active) in [4]; 23.7 µM (active) and inactive in assay [8]. Further, the Potency entry in assay [5] and in [9] was “inactive” in each case.
With `COC(=O)CCC[N+](C)(C)C`, the Potency result in assay [1], in assay [4], in [8] and in assay [9] was “inactive” each time.

The values above are taken from PubChem BioAssay (Tox21).
